For nine compounds, Potency and outcome results are on record in PubChem BioAssay (Tox21).

Records with an inconclusive call do not appear. Active and inactive are the calls of the source. Unless noted, calls follow the shape of the dose curve; as a rule, active = well fitted curve in the direction sought with a large enough effect in the repeat runs; inconclusive = weak or mixed curves; inactive = no such curve, though single readings can be large; an effect the other way counts as inactive or inconclusive.

The target of assay [1] is Aryl hydrocarbon receptor (Homo sapiens) (UniProt P35869). Put plainly: qHTS assay to identify small molecule that activate the aryl hydrocarbon receptor (AhR) signaling pathway (AID 743085).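 Also: HG2L7.5c1 human HepG2 liver cells with stably integrated DRE-driven firefly reporter; series mostly up to about 70 µM; nearly all actives have a fitted effect of over 15% in size.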 In short, it runs like this: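 HepG2 cells (HG2L7.5c1) stably carrying a firefly luciferase reporter driven by 20 dioxin responsive elements were exposed to compound for 24 h at 37C after a 5 h settling period; luminescence rise (ONE-Glo) indicated activation.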

Assay [2] can be described thus: qHTS assay to identify small molecule that activate the aryl hydrocarbon receptor (AhR) signaling pathway - cell viability counter screen (AID 743086).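 Also: HepG2 liver cells carrying the AhR DRE luciferase reporter; series mostly up to about 70 µM; nearly all actives have a fitted effect of over 45% in size.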 A digest of the protocol:
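Cytotoxicity counter screen: CellTiter-Fluor signal (30 min, 37 C) in 4000 HepG2 cells/well carrying the DRE-luciferase reporter, following 24 h compound exposure at 37 C.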
Background: qHTS replaces the single test concentration by a dilution series.

The target of assay [3] is Peroxisome proliferator-activated receptor gamma (Homo sapiens) (UniProt P37231). Put plainly: qHTS assay to identify small molecule agonists of the peroxisome proliferator-activated receptor gamma (PPARg) signaling pathway (AID 743094; active = well fitted activation curve with a large enough effect in the signal ratio in the repeat runs, not every such curve was filed as active; the % refers to the signal ratio). In short, it runs like this: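 Reporter activation was scored by fluorescence of cleaved LiveBLAzer B/G substrate (1 h, room temperature) in PPARg-bla HEK293H cells previously treated 17 h at 37C with DMSO-dissolved compounds.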

Assay [4] is described as follows: qHTS assay for small molecule activators of the heat shock response signaling pathway - cell viability counter screen (AID 743209). Also: nearly all actives have a fitted effect of over 50% in size. A digest of the protocol: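 Viability of HSE-bla HeLa cells is measured with CellTiter-Glo in the wells already used for the reporter read. Compound exposure lasts 5 h at 37 C, and luminescence is read after 30 min at room temperature.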

A short description of assay [5]: qHTS assay for small molecule activators of the heat shock response signaling pathway (AID 743210; active = well fitted activation curve with a large enough effect in the signal ratio in the repeat runs, with a control signal flat, not every such curve was filed as active; the % refers to the signal ratio; also: series mostly up to about 63 µM). In short, it runs like this:
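Compound exposure lasted 5 h at 37 C in HeLa cells carrying a heat-shock-element-driven beta-lactamase reporter. Read-out: fluorescence intensity after 2.5 h room-temperature loading with LiveBLAzer B/G FRET substrate.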

Assay [6] is described as follows: qHTS assay to identify small molecule agonists of the peroxisome proliferator-activated receptor delta (PPARd) signaling pathway - cell viability counter screen (AID 743211). Also: nearly all actives have a fitted effect of over 55% in size. A digest of the protocol: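 PPARd-bla HEK293H cells (UAS-beta-lactamase reporter) were treated with compounds for 17 h at 37 C. Viability was then read in the same wells by CellTiter-Glo luminescence after 30 min at room temperature.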

Assay [7] has as its target Peroxisome proliferator-activated receptor delta (Homo sapiens) (UniProt Q03181). Description: qHTS assay to identify small molecule agonists of the peroxisome proliferator-activated receptor delta (PPARd) signaling pathway (AID 743212; calls by dose curve). A digest of the protocol: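 Beta-lactamase reporter readout: a ratiometric FRET signal from the LiveBLAzer substrate after 2 h at room temperature. Compound exposure at 37 °C in PPARδ-bla HEK293H cells driven by an upstream activator sequence.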

A short description of assay [8]: qHTS assay to identify small molecule antagonists of the peroxisome proliferator-activated receptor delta (PPARd) signaling pathway - cell viability counter screen (AID 743213). Also: nearly all actives have a fitted effect of over 50% in size. A digest of the protocol: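 Viability counter-screen, qHTS format: PPARd-bla HEK293H, L165041 300 nM final, 17 h compound exposure at 37 C, CellTiter-Glo luminescence after 30 min RT.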
The target of assay [9] is Peroxisome proliferator-activated receptor delta (Homo sapiens) (UniProt Q03181). Put plainly: qHTS assay to identify small molecule antagonists of the peroxisome proliferator-activated receptor delta (PPARd) signaling pathway (AID 743215; active = well fitted inhibition curve with a large enough effect in the signal ratio in the repeat runs, not every such curve was filed as active; the % refers to the signal ratio;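 also: cells stimulated with agonist L165041 at 300 nM final during compound exposure; series mostly up to about 62 µM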). In short, it runs like this:
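Plated HEK293H PPARd-bla cells rested 5 h at 37 C and 5% CO2. Compound, then agonist L165041 at 300 nM final, was added; 17 h at 37 C followed. Substrate loading, 2 h room temperature, fluorescence measured.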

Assay [10] is described as follows: qHTS assay to identify small molecule agonists of the farnesoid-X-receptor (FXR) signaling pathway - cell viability counter screen (AID 743218). Also: nearly all actives have a fitted effect of over 45% in size. In short, it runs like this: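 Viability of FXR-bla HEK 293T cells is measured by ATP-based CellTiter-Glo luminescence following 16 h compound treatment at 37 C and a prior 2 h room-temperature beta-lactamase substrate step.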

Assay [11] in a line: qHTS assay to identify small molecule antagonists of the farnesoid-X-receptor (FXR) signaling pathway - cell viability counter screen (AID 743221; active = well fitted cell-killing curve with a large enough effect in the repeat runs, not every such curve was filed as active; also: nearly all actives have a fitted effect of over 50% in size). In short, it runs like this:
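FXR-UAS-bla HEK 293T cells were treated with test compounds plus chenodeoxycholic acid (50 uM final) for 16 h at 37 C. Cell viability in the same wells was then read as CellTiter-Glo luminescence after 30 min at room temperature.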

Assay [12] has as its target Vitamin D3 receptor (Homo sapiens) (UniProt P11473). Put plainly: qHTS assay to identify small molecule agonists of the vitamin D receptor (VDR) signaling pathway (AID 743222; calls by dose curve). A digest of the protocol:
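Fluorescence from cleaved LiveBLAzer B/G FRET substrate served as readout. VDR-bla cells had been treated 16 h at 37C with test compounds in DMSO, following a 4 h settling period, and substrate was loaded for 2 h at RT.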

Assay [13] shares this target. Put plainly: qHTS assay to identify small molecule antagonists of the vitamin D receptor (VDR) signaling pathway (AID 743223; active = well fitted inhibition curve with a large enough effect in the signal ratio in the repeat runs, not every such curve was filed as active; the % refers to the signal ratio). In short, it runs like this: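 VDR-bla cells were plated, incubated 4 h at 37C, then given compound and 1alpha,25-dihydroxyvitamin D3 (3 nM final). After 16 h at 37C, LiveBLAzer B/G FRET substrate was added for 2 h at room temperature and fluorescence read.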

Assay [14] can be described thus: qHTS assay to identify small molecule agonists of the vitamin D receptor (VDR) signaling pathway - cell viability counter screen (AID 743224). Also: series mostly up to about 63 µM; nearly all actives have a fitted effect of over 50% in size. In short, it runs like this:
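Compounds were pin-transferred onto VDR-bla cells plated 4 h earlier; following 16 h incubation at 37C, cell viability was quantified by CellTiter-Glo luminescence after 30 min at room temperature.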

The target of assay [15] is Peroxisome proliferator-activated receptor gamma (Homo sapiens) (UniProt P37231). Put plainly: qHTS assay to identify small molecule antagonists of the peroxisome proliferator-activated receptor gamma (PPARg) signaling pathway (AID 743191; calls by dose curve; also: nearly all actives have a fitted effect of over 30% in size; also: potency is read from the fitted curve at half-maximal effect). In short, it runs like this: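 Beta-lactamase reporter under UAS control in HEK293H PPARg-bla cells; compound treatment 17 h at 37C. Read-out: fluorescence intensity after 1 h room-temperature incubation with LiveBLAzer B/G FRET substrate.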

The nature of assay [16]: qHTS assay to identify small molecule antagonists of the peroxisome proliferator-activated receptor gamma (PPARg) signaling pathway - cell viability counter screen (AID 743194). Also: nearly all actives have a fitted effect of over 55% in size. Conditions: Potency: co-treated with 50 nM rosiglitazone. In short, it runs like this:
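Viability was measured as CellTiter-Glo luminescence in GeneBLAzer PPARg UAS-bla HEK293H cells. These cells had been exposed 17 h at 37 C to compounds together with rosiglitazone at 50 nM final, with the beta-lactamase readout taken in the same wells.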

Assay [17] is described as follows: qHTS assay for small molecule agonists of the antioxidant response element (ARE) signaling pathway - cell viability counter screen (AID 743203; calls by dose curve; also: nearly all actives have a fitted effect of over 55% in size). In short, it runs like this:
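Viability counter screen: stably transfected ARE-bla HepG2 line, 16 hrs compound exposure at 37C/5% CO2, ATP-based CellTiter-Glo luminescence measured in the reporter wells.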

Assay [18] deals with Bile acid receptor (Homo sapiens) (UniProt Q96RI1). Put plainly: qHTS assay to identify small molecule antagonists of the farnesoid-X-receptor (FXR) signaling pathway (AID 743217; active = well fitted inhibition curve with a large enough effect in the signal ratio in the repeat runs, not every such curve was filed as active; the % refers to the signal ratio). In short, it runs like this: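 Screen of the Tox21 10K library in quantitative HTS format using FXR-UAS-bla HEK 293T reporter cells. Agonist chenodeoxycholic acid, 50 uM final, added with compounds; 16 h incubation at 37 °C; beta-lactamase FRET fluorescence measured.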

For assay [19] the target is unchanged. Put plainly: qHTS assay to identify small molecule agonists of the farnesoid-X-receptor (FXR) signaling pathway (AID 743220; active = well fitted activation curve with a large enough effect in the signal ratio in the repeat runs, not every such curve was filed as active; the % refers to the signal ratio). A digest of the protocol:
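FXR-UAS-bla HEK 293T cells carrying a UAS-driven beta-lactamase reporter were plated for 5 h at 37C/5% CO2, then exposed to DMSO-dissolved Tox21 10K compounds for 16 h at 37C. A LiveBLAzer B/G FRET substrate was loaded for 2 h at room temperature before fluorescence reading.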

Assay [20] in a line: qHTS assay for small molecule agonists of the antioxidant response element (ARE) signaling pathway (AID 743202; active = well fitted activation curve with a large enough effect in the signal ratio in the repeat runs, not every such curve was filed as active; the % refers to the signal ratio). In short, it runs like this: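 After 16 hours of compound treatment at 37 C, HepG2 cells with a stably integrated ARE-driven beta-lactamase reporter were loaded 2 hours at room temperature with LiveBLAzer B/G FRET substrate and fluorescence intensity measured.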

Chain of Aryl hydrocarbon receptor (Homo sapiens) (P35869 whole entry, looked up): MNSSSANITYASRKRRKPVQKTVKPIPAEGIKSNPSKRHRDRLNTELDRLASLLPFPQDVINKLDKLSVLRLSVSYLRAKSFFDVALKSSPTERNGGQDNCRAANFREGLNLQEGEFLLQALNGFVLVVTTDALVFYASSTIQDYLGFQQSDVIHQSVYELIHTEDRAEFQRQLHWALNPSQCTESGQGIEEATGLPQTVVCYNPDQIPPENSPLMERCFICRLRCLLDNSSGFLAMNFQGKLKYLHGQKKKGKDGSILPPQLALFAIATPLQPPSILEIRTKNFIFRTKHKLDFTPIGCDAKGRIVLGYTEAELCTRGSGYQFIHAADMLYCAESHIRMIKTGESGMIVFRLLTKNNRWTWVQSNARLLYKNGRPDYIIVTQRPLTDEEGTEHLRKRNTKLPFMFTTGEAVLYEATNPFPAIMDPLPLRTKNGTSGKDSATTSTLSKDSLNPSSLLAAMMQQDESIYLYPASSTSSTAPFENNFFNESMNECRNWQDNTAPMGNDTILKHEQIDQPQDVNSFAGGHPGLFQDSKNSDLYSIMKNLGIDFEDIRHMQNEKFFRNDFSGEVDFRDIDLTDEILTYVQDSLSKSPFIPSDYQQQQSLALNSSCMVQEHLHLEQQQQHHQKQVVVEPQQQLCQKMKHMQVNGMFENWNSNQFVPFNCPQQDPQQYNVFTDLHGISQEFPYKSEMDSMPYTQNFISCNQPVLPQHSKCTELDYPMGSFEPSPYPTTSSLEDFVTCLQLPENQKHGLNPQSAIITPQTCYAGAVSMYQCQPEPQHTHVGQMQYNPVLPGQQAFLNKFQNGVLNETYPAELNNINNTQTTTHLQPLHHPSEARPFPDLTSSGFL
Chain of Vitamin D3 receptor (Homo sapiens) (P11473 whole entry, looked up): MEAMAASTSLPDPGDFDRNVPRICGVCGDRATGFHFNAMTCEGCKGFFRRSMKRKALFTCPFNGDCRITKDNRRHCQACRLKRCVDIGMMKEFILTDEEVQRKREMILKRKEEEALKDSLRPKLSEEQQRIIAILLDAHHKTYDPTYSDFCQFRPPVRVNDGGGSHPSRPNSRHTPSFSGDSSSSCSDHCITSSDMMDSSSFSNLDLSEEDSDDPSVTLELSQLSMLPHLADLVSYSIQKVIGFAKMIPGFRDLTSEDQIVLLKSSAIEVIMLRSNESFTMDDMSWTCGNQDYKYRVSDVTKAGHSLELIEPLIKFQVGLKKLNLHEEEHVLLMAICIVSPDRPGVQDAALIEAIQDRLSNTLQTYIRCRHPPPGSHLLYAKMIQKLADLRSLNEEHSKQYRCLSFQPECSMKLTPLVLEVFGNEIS
Chain of Bile acid receptor (Homo sapiens) (Q96RI1 whole entry, looked up): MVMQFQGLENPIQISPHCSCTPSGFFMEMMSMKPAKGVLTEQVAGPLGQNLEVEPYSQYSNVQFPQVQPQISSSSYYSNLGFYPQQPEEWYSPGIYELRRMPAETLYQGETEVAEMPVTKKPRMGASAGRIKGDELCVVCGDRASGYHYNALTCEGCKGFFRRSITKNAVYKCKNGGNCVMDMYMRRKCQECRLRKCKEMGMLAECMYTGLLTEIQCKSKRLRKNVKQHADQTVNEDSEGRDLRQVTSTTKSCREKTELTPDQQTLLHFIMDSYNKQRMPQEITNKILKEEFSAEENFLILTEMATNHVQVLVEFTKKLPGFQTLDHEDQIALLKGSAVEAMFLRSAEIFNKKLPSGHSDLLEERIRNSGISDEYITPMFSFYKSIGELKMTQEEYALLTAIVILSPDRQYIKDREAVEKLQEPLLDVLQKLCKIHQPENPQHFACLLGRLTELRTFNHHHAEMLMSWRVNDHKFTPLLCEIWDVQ
Chain of Peroxisome proliferator-activated receptor delta (Homo sapiens) (Q03181 whole entry, looked up): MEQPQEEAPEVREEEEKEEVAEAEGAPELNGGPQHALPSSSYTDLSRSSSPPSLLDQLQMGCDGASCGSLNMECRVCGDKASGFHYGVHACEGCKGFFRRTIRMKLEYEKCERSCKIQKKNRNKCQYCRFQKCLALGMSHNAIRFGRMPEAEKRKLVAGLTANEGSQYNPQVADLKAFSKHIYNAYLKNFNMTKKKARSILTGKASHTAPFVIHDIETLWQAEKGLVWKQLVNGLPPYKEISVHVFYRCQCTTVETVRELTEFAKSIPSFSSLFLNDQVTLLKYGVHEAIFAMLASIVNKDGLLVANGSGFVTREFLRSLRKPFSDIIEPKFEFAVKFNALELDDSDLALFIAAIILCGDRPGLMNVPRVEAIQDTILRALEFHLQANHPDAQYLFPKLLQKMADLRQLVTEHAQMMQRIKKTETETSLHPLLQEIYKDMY
Chain of Peroxisome proliferator-activated receptor gamma (Homo sapiens) (P37231 whole entry, looked up): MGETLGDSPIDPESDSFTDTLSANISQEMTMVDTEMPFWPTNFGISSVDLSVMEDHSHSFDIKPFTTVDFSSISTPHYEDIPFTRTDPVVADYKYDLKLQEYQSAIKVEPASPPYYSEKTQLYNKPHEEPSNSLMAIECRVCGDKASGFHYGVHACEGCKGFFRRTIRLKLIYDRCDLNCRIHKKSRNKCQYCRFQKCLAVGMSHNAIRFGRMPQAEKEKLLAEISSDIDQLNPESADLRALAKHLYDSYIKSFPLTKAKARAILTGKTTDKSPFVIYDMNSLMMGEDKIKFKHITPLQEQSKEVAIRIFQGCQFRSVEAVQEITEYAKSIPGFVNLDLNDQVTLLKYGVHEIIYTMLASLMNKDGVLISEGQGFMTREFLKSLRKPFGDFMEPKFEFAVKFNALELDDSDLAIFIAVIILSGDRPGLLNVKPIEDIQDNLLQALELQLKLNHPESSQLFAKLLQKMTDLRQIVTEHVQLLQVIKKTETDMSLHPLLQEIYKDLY

In the case of `C#CCN1C(=O)COc2cc(F)c(N3C(=O)C4=C(CCCC4)C3=O)cc21`, the Potency entry in assay [1], in assay [4], in assay [6], in [10] and in assay [14] was “inactive” in each case. The call in [2], in assay [3], in [5], in assay [7], in assay [8] and in [9] was inactive. For the same compound, the compound was called inactive in assay [11], in assay [12] and in assay [13].

For the compound `O=P(O)(Oc1ccccc1)Oc1ccccc1`, the Potency result in assay [1], in [15], in assay [16], in [17], in assay [4] and in assay [6] was “inactive” in each case. The Potency entry in assay [18], in assay [10] and in [14] was “inactive” each time. In addition, the outcome in assay [2], in assay [5], in assay [8], in assay [19], in [11] and in [13] was inactive.

With `Clc1cccc(N2CCNCC2)c1`, the Potency entry in assay [1], in [15], in [16], in [17], in [4] and in assay [6] was “inactive” in each case. Besides, the Potency result in assay [18], in assay [10] and in assay [14] was “inactive” throughout. Moreover, the call in [2], in assay [5], in [7], in assay [8], in [19] and in assay [11] was inactive. Besides, in assay [12], the outcome was inactive.

`CC1CCCCC1NC(=O)Nc1ccccc1` (centres undefined): the Potency result in [1], in assay [16], in assay [20], in assay [17], in assay [4] and in [6] was “inactive” in each case. Besides, the Potency entry in assay [18], in assay [10] and in assay [14] was “inactive” throughout. Moreover, the compound was called inactive in [2], in [5], in [7], in assay [8], in assay [9] and in [19]. In addition, the result in assay [11] and in [13] was inactive.

With `CCCSC(=O)Cl`, the Potency entry in assay [1], in [20], in assay [17], in [4], in [6] and in [18] was “inactive” throughout. Further, the Potency entry in [10] and in assay [14] was “inactive” in each case. Besides, the call in assay [2], in assay [3], in [5], in assay [7], in assay [8] and in assay [9] was inactive. Further, the compound was classed as inactive in assay [19], in assay [11] and in assay [13].

For `O=c1oc2ccccc2c(O)c1C1CCCc2ccccc21` (centres undefined), the Potency entry in assay [1], in assay [16], in assay [17], in assay [4], in assay [6] and in assay [10] was “inactive” throughout. Moreover, the Potency result in [14] is “inactive”. Also, the call in [2], in assay [5], in assay [8], in assay [9], in assay [11] and in [12] was inactive. In assay [13], the outcome was inactive. In addition, the Potency in [15] was 30.9 µM (active).

For `COC(=O)c1ccccc1S(=O)(=O)NC(=O)N(C)c1nc(C)nc(OC)n1`, the Potency entry in [1], in assay [15], in assay [20], in assay [17], in [4] and in assay [6] was “inactive” in each case. Also, the Potency entry in assay [18], in [10] and in [14] was “inactive” throughout. The compound was classed as inactive in assay [2], in assay [5], in assay [7], in assay [8], in assay [19] and in [11].

As for `COC(=O)C(C)Oc1ccc(Oc2ccc(Cl)cc2Cl)cc1` (centres undefined), the Potency result in assay [1], in assay [15], in assay [16], in assay [20], in [4] and in assay [6] was “inactive” each time. Further, the Potency entry in [18], in assay [10] and in [14] was “inactive” each time. The result in assay [2], in assay [5], in assay [7], in assay [8], in assay [9] and in assay [19] was inactive. Besides, the compound was classed as inactive in [11] and in [13].

On to `O=C(O)c1ccc2[nH]cc(CCCCN3CC=C(c4ccccc4)CC3)c2c1`, for which the Potency result in assay [1], in assay [17], in [4], in [6], in assay [10] and in assay [14] was “inactive” each time. Besides, the call in assay [2], in [3], in assay [7], in [8], in [11] and in [12] was inactive. In assay [13], the compound was called inactive.
